The values below come from PubChem BioAssay (NCI).

About 83,000 compounds went through this panel and 20% of them were active in at least one assay; those are over-represented in the sample as a whole.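 Growth was measured after 48 h exposure to one concentration of compound in 96-well plates. Values under 10 count as active.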 A number with no mark means an inactive call. Activity calls are given as the source filed them.

Test in all cases: NCI-60 one-dose screen, 48 h (100 = growth as untreated, 0 = no growth, -100 = all killed)
The test system of assay [1] is NCI-H226 lung. As to conditions: 10 µM unless noted.
Assay [2] deals with HOP-92 NSCLC. The conditions noted are these: 10 µM unless noted.
For assay [3], the system named is NCI-H522 lung. As to conditions: 10 µM unless noted.
Assay [4] concerns COLO 205 colon. The conditions noted are these: 10 µM.
The subject of assay [5] is MALME-3M melanoma. As to conditions: 10 µM unless noted.
Assay [6] relates to HT29 colon. As to conditions: 10 µM unless noted.
Assay [7] relates to PC-3 prostate. The conditions noted are these: 10 µM unless noted.
Assay [8] relates to SK-MEL-5 melanoma. As to conditions: 10 µM unless noted.
Assay [9] deals with EKVX NSCLC. The conditions noted are these: 10 µM unless noted.
Assay [10] relates to CAKI-1 renal. The conditions noted are these: 10 µM unless noted.
For assay [11], the system named is RPMI-8226 leukemia. The conditions noted are these: 10 µM unless noted.
Assay [12] deals with OVCAR-5 ovarian. The conditions noted are these: 10 µM unless noted.
Assay [13] relates to IGROV1 ovarian. As to conditions: 10 µM.
Assay [14] has as its system OVCAR-3 ovarian. The conditions noted are these: 10 µM unless noted.
Assay [15] deals with HS 578T breast. The conditions noted are these: 10 µM unless noted.
For assay [16], the system named is MCF7 breast. The conditions noted are these: 10 µM unless noted.
For assay [17], the system named is SNB-75 CNS. As to conditions: 10 µM unless noted.
For assay [18], the system named is CCRF-CEM leukemia. The conditions noted are these: 10 µM unless noted.
The test system of assay [19] is NCI-H322M lung. As to conditions: 10 µM unless noted.

Regarding `CNC(=O)Oc1cccc(OC)c1`, the growth in [1] is 102%; in [2] it was 125%; in assay [3], 96.5%; in assay [4], 119%; in assay [5], 115%; in assay [6], 103%. Also, the growth in assay [7] was 109%; in [8], 109%; in assay [9] it was 95.5%; in assay [10], 86.1%; in assay [11], 109%; in assay [12], 113%. Also, the growth in [13] is 118%; in assay [14] it was 121%; in assay [15], 109%; in [16], 101%.

For the compound `CC[CH2][Pb]([CH2]CC)([CH2]CC)[O]C(=O)C(F)(F)F`, the growth was -61.6% (active) in assay [1]; -89.2% (active) in [5]; -61.5% (active) in assay [6]; -99.9% (active) in assay [17]; -98.3% (active) in assay [8]; -95.2% (active) in assay [10]. In addition, the growth in assay [12] was -99% (active); in assay [14], -95.4% (active); in [15], -10.4% (active).

Take `COc1ccc(NP2(=O)OCC(C)(N)CO2)cc1` (stereo not given): the growth is 105% in assay [1]; 92.5% in assay [3]; 109% in [4]; 97.3% in assay [5]; 95.7% in assay [17]; 96.3% in assay [8]. In addition, the growth was 120% in assay [9]; 88.9% in [18]; 102% in [12]; 102% in assay [13]; 107% in assay [14]; 99.6% in [16].

Turning to `COC[CH2][Hg][C]#[C][Hg][CH2]COC`, the growth in [2] was 111%; in assay [5], 104%; in assay [6], 100%; in assay [7], 94.7%; in assay [10], 94.8%; in assay [12], 116%. For the same compound, the growth in [14] is 113%; in [16], 55.3%.

Regarding `CO[C@@H](c1ccccc1Cl)[C@H](C)OC(N)=O`, the growth was 96.4% in [1]; 95.1% in [19]; 94.2% in [3]; 101% in [4]; 93.5% in [5]; 106% in assay [6]. Moreover, the growth in [17] was 70.8%; in assay [7], 98.1%; in assay [8], 98.7%; in [9], 100%; in assay [10], 92.1%; in assay [18] it was 82.6%. Also, the growth was 110% in assay [11]; 91.5% in assay [12]; 102% in assay [13]; 111% in assay [14]; 99.9% in [15]; 102% in [16].

Regarding `N#CC(C#N)=Cc1ccc2ccccc2c1`, the growth in assay [1] is 106%; in assay [2], 95.1%; in assay [3], 96.7%; in assay [4], 110%; in assay [6], 113%; in [17] it was 103%. Moreover, the growth was 95.7% in assay [7]; 101% in assay [8]; 121% in [9]; 101% in assay [10]; 93.3% in assay [18]; 90.3% in assay [11]. Besides, the figures for the growth in [12], in assay [14] and in assay [16] were 106%, 117% and 103%, respectively.

Consider `COc1ccc(CN2CCN(Cc3ccccc3)CC2)c(O)c1`, for which the growth in assay [2] is 87.9%; in assay [3], 71.9%; in assay [4], 95.5%; in assay [5], 98.4%; in assay [6], 87.7%; in [17], 89.8%. Further, the growth in [7] was 86.2%; in assay [8] it was 87.9%; in [10], 92.4%; in [18], 87.1%; in assay [11], 77.1%; in [12] it was 101%. For the same compound, the values for the growth in assay [14] and in assay [15] were 81.1% and 102%, respectively.

Take `CCC(C)(C)O`: the growth in [1] was 102%; in assay [2], 95.3%; in assay [5], 110%; in assay [6] it was 109%; in assay [17], 92.1%; in [7] it was 100%. The growth in [8] is 101%; in [9] it was 98%; in [10], 93.6%; in assay [18], 6.63% (active); in [11] it was 106%; in [12] it was 90.1%. For the same compound, the figures for the growth in assay [13], in [15] and in assay [16] were 117%, 105% and 97.6%, respectively.

As to `CCOc1c(Cl)cc(CNC(C)C(O)c2ccccc2)cc1OC` (stereo not given), the growth in assay [19] was 92%; in [2], 27%; in assay [3], 69.1%; in assay [4] it was 95%; in assay [5] it was 46.9%; in assay [6], 53.1%. In addition, the growth was -15.5% (active) in [17]; 57.2% in [7]; 82.7% in assay [8]; 87.9% in assay [10]; 77.7% in assay [18]; 71.7% in assay [11]. The growth in assay [12] is 103%; in [13], 66%; in [15], 67.5%; in assay [16], 42.9%.

For the compound `O=C(CCF)c1ccc(O)cc1`, the growth in assay [1] was 105%; in [2], 100%; in assay [3], 87.6%; in [5] it was 108%; in assay [6], 98.2%; in [17] it was 96.9%. For the same compound, the growth was 117% in assay [8]; 99.3% in assay [9]; 95% in assay [18]; 96.7% in [12]; 100% in assay [13]; 109% in assay [14]. Moreover, the growth in assay [16] was 101%.

In the case of `C/C1=C/C(=O)O[C@@H]2C[C@@H](CC[C@H](C)/C=C\C=C\CC1)O[C@@](OCCc1ccccc1)([C@@H]1CSC(=O)N1)C2`, the growth in assay [19] was 27.8%; in assay [2], -58.9% (active); in assay [3], 7.26% (active); in [4] it was 5.64% (active); in assay [5], -10.3% (active); in [6] it was 8.63% (active). Besides, the growth in assay [17] is -62.8% (active); in [7], 18.3%; in [9] it was 1.32% (active); in assay [10], -74.3% (active); in [11], 46.7%; in assay [12] it was 11.2%. Further, the results for the growth in [14] and in assay [15] were -48.7% (active) and -2.84% (active), respectively.
